According to PubChem BioAssay (NCI):
This is part of a sample that, as a whole, favours compounds with a hit. Of some 79,000 tested, about 15% had one in any assay. The source made the active and inactive calls. Rule as the data show it: active = growth inhibition above about 70%; inactive = the rest.

Tests used:
[1] = NCI Yeast Anticancer Drug Screen. Data for the rad50 strain (AID 155);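 also: 0% = growth of vehicle-only cultures of the same strain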; conditions: S. cerevisiae rad50 strain growth inhibition; at 50.0 µM; hits give high values
Procedure, shortened: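 Readout: growth inhibition relative to vehicle-treated cultures. Compound exposure was carried out in a genetically defined yeast strain deficient in DNA damage repair.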

[2] = NCI Yeast Anticancer Drug Screen. Data for the mec2-1 strain (AID 157); conditions: S. cerevisiae mec2-1 strain, at 50.0 µM, hits give high values
Procedure, shortened: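 Yeast mec2-1 mutant treated with compound. Readout: growth inhibition vs vehicle controls.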

[3] = NCI Yeast Anticancer Drug Screen. Data for the sgs1 mgt1 strain (AID 161);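 also: 0% = growth of cultures given vehicle only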; conditions: S. cerevisiae sgs1 mgt1 strain, at 50.0 µM, hits give high values
Procedure, shortened: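 Test agents were incubated with a DNA-repair-mutant yeast strain. Growth was then read and compared against vehicle-treated controls.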

[4] = NCI Yeast Anticancer Drug Screen. Data for the cln2 rad14 strain (AID 165);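 also: 0% = growth equal to vehicle treated cultures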; conditions: S. cerevisiae cln2 rad14 strain, at 50.0 µM, hits give high values
Procedure, shortened: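 cln2 rad14 yeast strain; compound exposure; growth inhibition read vs vehicle controls.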

[5] = NCI Yeast Anticancer Drug Screen. Data for the bub3 strain (AID 167); conditions: S. cerevisiae bub3 mutant strain, at 50.0 µM, hits give high values
Procedure, shortened: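 Readout: yeast growth inhibition, expressed relative to vehicle-only wells. The test organism is a mutant strain from a panel with lesions in DNA repair or checkpoint genes.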

[6] = NCI Yeast Anticancer Drug Screen. Data for the mlh1 rad18 strain (AID 175); conditions: S. cerevisiae mlh1 rad18 strain growth inhibition; at 50.0 µM; hits give high values
Procedure, shortened: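 Yeast w/ defined DNA-repair lesions; compound exposure; growth vs vehicle controls → % inhibition.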

Measured: growth inhibition

O=C(NC1CC1)c1ccccc1
inactive: [1] 5.8% | [2] 1.6% | [3] 4.7% | [4] -5.9% | [5] 1.85% | [6] -15.7%

CN(Cc1cnc2nc(N)nc(N)c2n1)c1ccc(C(=O)NC(CCC(=O)NC(CCC(=O)NC(CCC(=O)NC(CCC(=O)O)C(=O)O)C(=O)O)C(=O)O)C(=O)O)cc1 (stereo not drawn)
inactive: [1] 42.8% | [2] -19.8% | [3] -35.9% | [4] -26.1% | [5] -41.6% | [6] -12.5%

CCCCCCCCCCCCn1c2nc(=O)[nH]c(=O)c-2nc2ccccc21
inactive: [1] -3.35% | [2] 3.75% | [3] -8.15% | [4] 4.25% | [5] -0.2% | [6] -26.1%
